For some assays here: Entries with a potency or affinity are not part of this list. The source made the active and inactive calls. Unless noted, how the calls were made is not given here.
Assays:
[1] = antimalarial activity against Dd2 strain (AID 2302;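 active means growth inhibition above 50% at the single 2 µM test dose, taken to imply half-maximal potency below 2 µM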;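 further: 0% = DMSO untreated growth and 100% = chloroquine plus artemisinin killed control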); conditions: P. falciparum Dd2 in RBCs, LDH growth readout, 72 h; at 2 µM; active compounds read high
[2] = HepG2 cytotoxicity, primary screen, cytotoxicity control for P. falciparum antimalarial project, cell-based, ATP luminescence (AID 2303;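 active means inhibition above 50%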;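 further: 0% = DMSO wells and 100% = digitonin-killed cells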); conditions: HepG2 viability, 24-48 h, at 10 µM, active compounds read high
[3] = biological target: L-lactate dehydrogenase (Plasmodium falciparum (isolate CDC / Honduras)) (UniProt Q27743); assay: PfLDH activity inhibition – cell lysate, 3D7 strain, counter-screen for P. falciparum growth inhibition project (AID 2304);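 further: 0% = vehicle and 100% = reference inhibitor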; conditions: P. falciparum 3D7 crude extract, LDH APAD/NBT absorbance; at 2 µM; active compounds read high
[4] = inhibition of 3D7 malaria parasite growth – strain 3D7 (AID 2306);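 further: 0% = DMSO wells and 100% = chloroquine plus artemisinin control wells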; conditions: P. falciparum 3D7 erythrocytic growth, LDH absorbance, 72 h; at 2 µM; active compounds read high
[5] = biological target: Calcium-dependent protein kinase 1 (Plasmodium falciparum (isolate 3D7)) (UniProt P62344); assay: PfCDPK1 kinase inhibitors, biochemical, TCAMS library (AID 1159585; cut-off not given, nearly all actives have IC50 up to about 0.98 µM;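 further: inhibitors leave more ATP so luminescence rises with inhibition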); conditions: recombinant PfCDPK1, Kinase-Glo ATP depletion luminescence
[6] = biological target: Plasmodium falciparum protein kinase 6 (PK6, PF3D7_1337100) (UniProt Q8IDW1); assay: PfPK6 kinase inhibitors, biochemical, TCAMS library (AID 1159586); conditions: recombinant PfPK6, Kinase-Glo ATP depletion luminescence
[7] = biological target: Protein kinase 7 (PK7), Plasmodium falciparum 3D7 (PF3D7_0213400) (UniProt Q7YTF7); assay: inhibition of Plasmodium PK7 catalytic activity – biochemical, TCAMS antimalarial set, Kinase-Glo luminescence (AID 1159587); conditions: recombinant PfPK7, Kinase-Glo ATP depletion luminescence
[8] = biological target: Calcium-dependent protein kinase 4 (Plasmodium falciparum (isolate 3D7)) (UniProt Q8IBS5); assay: PfCDPK4 kinase inhibitors, biochemical, TCAMS library (AID 1159588; cut-off not given, nearly all actives have IC50 up to about 0.91 µM); conditions: recombinant PfCDPK4, Kinase-Glo ATP depletion luminescence
Chain of Calcium-dependent protein kinase 4 (Plasmodium falciparum (isolate 3D7)) (Q8IBS5 whole entry, looked up): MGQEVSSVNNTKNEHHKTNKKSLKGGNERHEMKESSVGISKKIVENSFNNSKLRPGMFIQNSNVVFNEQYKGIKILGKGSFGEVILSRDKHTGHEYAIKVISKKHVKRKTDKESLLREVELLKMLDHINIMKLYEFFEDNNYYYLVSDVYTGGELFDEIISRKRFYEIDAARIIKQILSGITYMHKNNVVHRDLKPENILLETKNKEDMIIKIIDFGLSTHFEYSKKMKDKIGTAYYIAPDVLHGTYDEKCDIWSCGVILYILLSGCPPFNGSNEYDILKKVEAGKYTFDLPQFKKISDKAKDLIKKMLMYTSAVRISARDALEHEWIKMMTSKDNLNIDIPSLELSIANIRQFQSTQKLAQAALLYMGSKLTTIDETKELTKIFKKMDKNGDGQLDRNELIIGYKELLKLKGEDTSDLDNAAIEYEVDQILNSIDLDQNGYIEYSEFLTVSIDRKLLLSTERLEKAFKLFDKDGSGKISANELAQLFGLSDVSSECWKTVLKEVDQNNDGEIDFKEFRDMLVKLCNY

Chain of L-lactate dehydrogenase (Plasmodium falciparum (isolate CDC / Honduras)) (Q27743 whole entry, looked up): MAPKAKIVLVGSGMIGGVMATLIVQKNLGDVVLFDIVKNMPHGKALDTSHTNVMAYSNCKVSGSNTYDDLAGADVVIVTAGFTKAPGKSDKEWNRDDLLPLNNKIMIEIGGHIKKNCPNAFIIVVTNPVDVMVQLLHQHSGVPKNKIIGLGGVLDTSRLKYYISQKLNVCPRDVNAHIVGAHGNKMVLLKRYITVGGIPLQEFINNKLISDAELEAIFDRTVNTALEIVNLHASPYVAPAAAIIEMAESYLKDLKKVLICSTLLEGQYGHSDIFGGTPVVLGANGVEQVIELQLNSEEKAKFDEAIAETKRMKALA
Chain of Protein kinase 7 (PK7), Plasmodium falciparum 3D7 (PF3D7_0213400) (Q7YTF7 1-343): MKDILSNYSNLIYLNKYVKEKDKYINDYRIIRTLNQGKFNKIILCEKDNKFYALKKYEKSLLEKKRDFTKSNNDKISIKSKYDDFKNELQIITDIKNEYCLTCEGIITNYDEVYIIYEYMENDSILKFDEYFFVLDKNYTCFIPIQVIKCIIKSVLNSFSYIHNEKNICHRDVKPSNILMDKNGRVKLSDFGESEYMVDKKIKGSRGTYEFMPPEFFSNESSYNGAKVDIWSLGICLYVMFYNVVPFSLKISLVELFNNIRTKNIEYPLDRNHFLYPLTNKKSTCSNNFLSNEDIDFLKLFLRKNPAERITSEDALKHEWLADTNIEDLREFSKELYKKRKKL
Chain of Plasmodium falciparum protein kinase 6 (PK6, PF3D7_1337100) (Q8IDW1 1-305): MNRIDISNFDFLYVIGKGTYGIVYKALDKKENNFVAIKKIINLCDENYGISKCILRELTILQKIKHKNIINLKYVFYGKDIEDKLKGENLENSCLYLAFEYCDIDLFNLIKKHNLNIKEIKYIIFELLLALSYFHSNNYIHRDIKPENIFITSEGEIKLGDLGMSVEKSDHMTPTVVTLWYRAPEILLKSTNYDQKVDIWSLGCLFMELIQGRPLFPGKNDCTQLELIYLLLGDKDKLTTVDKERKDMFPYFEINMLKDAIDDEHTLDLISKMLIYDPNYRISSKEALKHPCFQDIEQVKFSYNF
Chain of Calcium-dependent protein kinase 1 (Plasmodium falciparum (isolate 3D7)) (P62344 whole entry, looked up): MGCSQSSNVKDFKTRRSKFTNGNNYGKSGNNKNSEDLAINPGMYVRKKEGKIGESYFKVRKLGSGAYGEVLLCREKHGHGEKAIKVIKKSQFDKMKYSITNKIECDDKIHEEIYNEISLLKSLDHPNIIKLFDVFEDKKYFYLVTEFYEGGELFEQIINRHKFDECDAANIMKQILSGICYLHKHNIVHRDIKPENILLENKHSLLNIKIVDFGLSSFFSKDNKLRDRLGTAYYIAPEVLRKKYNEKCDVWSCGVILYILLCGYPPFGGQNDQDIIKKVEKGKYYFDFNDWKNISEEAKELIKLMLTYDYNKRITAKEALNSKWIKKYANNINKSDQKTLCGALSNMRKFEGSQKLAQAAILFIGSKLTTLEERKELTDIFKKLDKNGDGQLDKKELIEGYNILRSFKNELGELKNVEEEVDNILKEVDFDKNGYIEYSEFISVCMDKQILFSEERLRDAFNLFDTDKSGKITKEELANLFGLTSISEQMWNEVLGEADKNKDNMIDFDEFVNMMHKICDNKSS

Cc1cc(NN=Cc2ccc(Cl)cc2)c2cc(F)ccc2n1
active: growth inhibition [1] 98% | growth inhibition [4] 101%
inactive: inhibition [2] 6% | inhibition [3] 2% | outcome [5] | outcome [6] | outcome [7] | outcome [8]

O=C(Nc1ccc([N+](=O)[O-])cc1Cl)c1cc2ccccc2cc1O
inactive: growth inhibition [1] 28% | inhibition [2] 6% | inhibition [3] 0% | outcome [5] | outcome [6] | outcome [7] | outcome [8]
active: growth inhibition [4] 94%

O=C(/C=C/c1ccc(Cl)c(Cl)c1)NCCCCCN1CCCC(C(=O)Nc2cccc(Cl)c2)C1 (stereo not given)
active: growth inhibition [4] 99%
inactive: growth inhibition [1] 2% | inhibition [2] 41% | inhibition [3] -2% | outcome [5] | outcome [6] | outcome [7] | outcome [8]

COc1cccc(NC(=O)Nc2ccc(-c3oc(C(=O)NCC(c4ccccc4)N(C)C)cc3-c3ccncc3)cc2)c1 (stereo not given)
inactive: inhibition [2] 6% | inhibition [3] 2% | outcome [5] | outcome [6] | outcome [7] | outcome [8]
active: growth inhibition [1] 99% | growth inhibition [4] 101%

O=C(Nc1ccc2c(c1)CCC2)c1cnc(N2CCN(c3ccncc3)CC2)c(Cl)c1
inactive: growth inhibition [1] 48% | inhibition [2] 33% | inhibition [3] 2% | outcome [5] | outcome [6] | outcome [7] | outcome [8]
active: growth inhibition [4] 100%

COc1ccc(-c2nc(NC(=O)CS(=O)(=O)c3ccccc3)sc2C)cc1
active: growth inhibition [1] 82% | growth inhibition [4] 99%
inactive: inhibition [2] 7% | inhibition [3] -9% | outcome [5] | outcome [6] | outcome [7] | outcome [8]

Cc1cc(-c2cccc(CNCc3ccc(F)cc3)c2)ccc1S(=O)(=O)NCCN1CCCC1
active: growth inhibition [1] 64% | growth inhibition [4] 101%
inactive: inhibition [2] 49% | inhibition [3] 4% | outcome [5] | outcome [6] | outcome [7] | outcome [8]

NC1=NC2(CCCC2)C(c2ccc(Cl)c(Cl)c2)C(N)=N1 (stereo not given)
active: growth inhibition [4] 92%
inactive: growth inhibition [1] 3% | inhibition [2] 7% | inhibition [3] -1% | outcome [5] | outcome [6] | outcome [7] | outcome [8]

O=C(CSc1nc(-c2ccccc2Cl)ns1)Nc1ccc2c(c1)OCO2
active: growth inhibition [1] 77% | growth inhibition [4] 93%
inactive: inhibition [2] -8% | inhibition [3] -5% | outcome [5] | outcome [6] | outcome [7] | outcome [8]

CCCc1cc(N2CCC(N3CCCC3)CC2)nc(Nc2ccc(OC)cc2)n1
inactive: growth inhibition [1] 14% | inhibition [2] 15% | inhibition [3] 6% | outcome [5] | outcome [6] | outcome [7] | outcome [8]
active: growth inhibition [4] 94%

O=C(O)c1cc(OCC(O)COc2ccc(O)c(C(=O)O)c2)ccc1O
inactive: growth inhibition [1] 6% | inhibition [2] 9% | inhibition [3] 5% | outcome [5] | outcome [6] | outcome [7] | outcome [8]
active: growth inhibition [4] 99%

CC(=O)c1cccc(NC(=O)NC2CCN(c3ccnc(Nc4ccc(F)cc4)n3)C2)c1 (stereo not given)
inactive: inhibition [2] 10% | inhibition [3] -2% | outcome [5] | outcome [6] | outcome [7] | outcome [8]
active: growth inhibition [1] 94% | growth inhibition [4] 99%

Cc1cccc2[nH]c(-c3cccc(-c4ccc(NC(=O)COC(C)C)cc4)c3)nc12
inactive: growth inhibition [1] 11% | inhibition [2] -4% | inhibition [3] 7% | outcome [5] | outcome [6] | outcome [7] | outcome [8]
active: growth inhibition [4] 82%

CC(C)(C)c1ccc(C(=O)Nc2cccc(Nc3c(C(=O)NCc4cccc(C(F)(F)F)c4)cnc4c(O)cccc34)c2)cc1
inactive: inhibition [2] 40% | inhibition [3] 1% | outcome [5] | outcome [6] | outcome [7] | outcome [8]
active: growth inhibition [1] 79% | growth inhibition [4] 83%

O=C(Nc1cccc(-c2ccc(NCCCN3CCCC3)nc2)c1)c1ccccc1
active: growth inhibition [4] 100%
inactive: growth inhibition [1] 21% | inhibition [2] 22% | inhibition [3] 4% | outcome [5] | outcome [6] | outcome [7] | outcome [8]

CCNC(=O)c1ccc(-n2nc(C)cc2-c2ccccc2)cc1
active: growth inhibition [1] 54% | growth inhibition [4] 89%
inactive: inhibition [2] 11% | inhibition [3] 2% | outcome [5] | outcome [6] | outcome [7] | outcome [8]

Cc1cc(N[C@@H](Cc2ccccc2)C(=O)NCCOc2ccccc2)nc(NCCc2cccs2)n1
inactive: growth inhibition [1] 32% | inhibition [2] 8% | inhibition [3] 0% | outcome [5] | outcome [6] | outcome [7] | outcome [8]
active: growth inhibition [4] 95%

C[C@@H](NCCc1cccc(Cl)c1)[C@@H](O)c1ccc(OCCCCCCOc2ccc([C@H](O)[C@@H](C)NCCc3cccc(Cl)c3)cc2)cc1
active: growth inhibition [1] 100% | inhibition [2] 96% | growth inhibition [4] 100%
inactive: inhibition [3] -1% | outcome [5] | outcome [6] | outcome [7] | outcome [8]

O=C(/C=C/c1ccc(Cl)c(Cl)c1)NCCCCCN1CCC(NC(=O)Nc2cccc(Cl)c2F)CC1
active: inhibition [2] 75% | growth inhibition [4] 101%
inactive: growth inhibition [1] 30% | inhibition [3] 4% | outcome [5] | outcome [6] | outcome [7] | outcome [8]

CN1C(=CC(=O)NC(=O)c2ccccc2)C(C)(C)c2ccccc21
inactive: inhibition [2] -5% | inhibition [3] 4% | outcome [5] | outcome [6] | outcome [7] | outcome [8]
active: growth inhibition [1] 89% | growth inhibition [4] 93%

Cc1ccc(CNc2cc(C(F)(F)F)nc(-c3ccc(S(C)(=O)=O)cc3)n2)cc1
inactive: inhibition [2] 2% | inhibition [3] -4% | outcome [5] | outcome [6] | outcome [7] | outcome [8]
active: growth inhibition [1] 72% | growth inhibition [4] 89%

CN1CCN(CCCN(Cc2cccc(-c3ccc(CNCCc4ccccc4)cc3)c2)C(=O)Nc2ccccc2)CC1
active: growth inhibition [1] 91% | inhibition [2] 61% | growth inhibition [4] 100%
inactive: inhibition [3] 3% | outcome [5] | outcome [6] | outcome [7] | outcome [8]

O=C(NCc1ccccc1)NC(CCCN1CCC(Oc2cccc(Cl)c2)CC1)c1ccc(Cl)c(Cl)c1 (stereo not given)
inactive: inhibition [2] 15% | inhibition [3] 4% | outcome [5] | outcome [6] | outcome [7] | outcome [8]
active: growth inhibition [1] 57% | growth inhibition [4] 81%

CCN1CCN(Cc2ccc(-c3ccc(NS(=O)(=O)c4cccc5cccnc45)cc3)cc2)CC1
inactive: growth inhibition [1] 42% | inhibition [2] 29% | inhibition [3] -2% | outcome [5] | outcome [6] | outcome [7] | outcome [8]
active: growth inhibition [4] 90%

CCCCOc1c(CNCCCCCCNCc2ccc3ccccc3c2OCCCC)ccc2ccccc12
inactive: inhibition [3] 7% | outcome [5] | outcome [6] | outcome [7] | outcome [8]
active: growth inhibition [1] 89% | inhibition [2] 99% | growth inhibition [4] 96%

C[C@@H]1CN(c2cnn(C/C=C/c3ccc(NC(=O)c4ccc([N+](=O)[O-])cc4)cc3)c(=O)c2Cl)C[C@H](C)N1
active: growth inhibition [4] 96%
inactive: growth inhibition [1] 38% | inhibition [2] 22% | inhibition [3] -3% | outcome [5] | outcome [6] | outcome [7] | outcome [8]

Nc1ncc(-c2cccc(OCc3ccccc3)c2)cc1-c1nnc2ccc(Cl)nn12
inactive: growth inhibition [1] 7% | inhibition [2] -7% | inhibition [3] -5% | outcome [5] | outcome [6] | outcome [7] | outcome [8]
active: growth inhibition [4] 94%

CCN(CCCN1CCCCC1)c1cc(C)nc(Nc2cccc(C(F)(F)F)c2)n1
active: growth inhibition [1] 88% | growth inhibition [4] 102%
inactive: inhibition [2] 25% | inhibition [3] 5% | outcome [5] | outcome [6] | outcome [7] | outcome [8]

COc1ccc(OC)c(C=NNc2nc3ccccc3[nH]2)c1
active: growth inhibition [4] 99%
inactive: growth inhibition [1] 28% | inhibition [2] -6% | inhibition [3] 7% | outcome [5] | outcome [6] | outcome [7] | outcome [8]

COc1cc(NC(=O)c2ccc3oc4ccccc4c3c2)ccc1OCCN1CCCCC1
inactive: growth inhibition [1] 11% | inhibition [2] 12% | inhibition [3] -4% | outcome [5] | outcome [6] | outcome [7] | outcome [8]
active: growth inhibition [4] 89%

COc1ccccc1CCC(C)(C)NC(=O)CC(CCc1ccccc1)Nc1ccc(C#N)c2ccccc12 (stereo not given)
active: growth inhibition [1] 65% | growth inhibition [4] 94%
inactive: inhibition [2] 6% | inhibition [3] 0% | outcome [5] | outcome [6] | outcome [7] | outcome [8]

Cc1ccc2c(Cl)c(C(=O)N3CCCc4ccccc43)sc2c1
active: growth inhibition [4] 99%
inactive: growth inhibition [1] 15% | inhibition [2] 4% | inhibition [3] 0% | outcome [5] | outcome [6] | outcome [7] | outcome [8]

O=C(Nc1ccc(CN2CCCCC2)cc1)c1ccc(COc2ccc([N+](=O)[O-])cc2)o1
active: growth inhibition [4] 86%
inactive: growth inhibition [1] -3% | inhibition [2] 12% | inhibition [3] -1% | outcome [5] | outcome [6] | outcome [7] | outcome [8]

Oc1ccc(CCCNc2nc(NCc3ccccc3-c3ccccc3)nc(NC3CCNCC3)n2)cc1
active: growth inhibition [4] 97%
inactive: growth inhibition [1] 2% | inhibition [2] -1% | inhibition [3] 6% | outcome [5] | outcome [6] | outcome [7] | outcome [8]

Nc1cnc(C#Cc2cc3ncnc(N(CCN4CCOCC4)c4ccc(OCc5cccc(F)c5)c(Cl)c4)c3s2)cn1
active: growth inhibition [1] 57% | growth inhibition [4] 87%
inactive: inhibition [2] -8% | inhibition [3] -9% | outcome [5] | outcome [6] | outcome [7] | outcome [8]

Cc1cccc2[nH]c(-c3ccc(-c4cccc(CNCCNC(=O)c5ccnn5C)c4)s3)nc12
active: growth inhibition [1] 87% | growth inhibition [4] 102%
inactive: inhibition [2] 17% | inhibition [3] -4% | outcome [5] | outcome [6] | outcome [7] | outcome [8]

O=S(=O)(Nc1ccc(CCN2CCCCC2CCN2CCCC2)cc1)c1ccc(-c2ccccc2)cc1 (stereo not given)
active: growth inhibition [4] 98%
inactive: growth inhibition [1] 18% | inhibition [2] 18% | inhibition [3] -1% | outcome [5] | outcome [6] | outcome [7] | outcome [8]

C[C@H](O)[C@@](C)(CO)NCc1ccc2c3c(cccc13)-c1ccccc1-2
active: growth inhibition [1] 85% | inhibition [2] 81% | growth inhibition [4] 95%
inactive: inhibition [3] -2% | outcome [5] | outcome [6] | outcome [7] | outcome [8]

c1csc(-c2nc(N3CCCC3)ncc2-c2ccsc2)n1
inactive: inhibition [2] 1% | inhibition [3] 3% | outcome [5] | outcome [6] | outcome [7] | outcome [8]
active: growth inhibition [1] 75% | growth inhibition [4] 89%

O=S(=O)(NCCN1CCCC1)c1ccc(-c2ccc(CNCc3ccsc3)cc2)cc1F
inactive: growth inhibition [1] 40% | inhibition [2] 27% | inhibition [3] 0% | outcome [5] | outcome [6] | outcome [7] | outcome [8]
active: growth inhibition [4] 96%
